Some test systems named below: T-47D breast; BT-549 breast; MDA-MB-435 melanoma; SW-620 colon; HCT-116 colon; HCC-2998 colon; KM12 colon; MCF7 breast.
Holding throughout (assay): NCI-60 one-dose screen, 48 h (100 = growth as untreated, 0 = no growth, -100 = all killed)
What all share (conditions): 10 µM unless noted

About 83,000 compounds went through this panel and 20% of them were active in at least one assay; those are over-represented in the sample as a whole.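 Plates (96-well) were seeded with cells, treated with compound at one concentration, and incubated for 48 hours before percent growth was determined.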 Unmarked numbers belong to inactive results. Activity calls are given as the source filed them. Rule for the calls: active = growth percent below 10; inactive = the rest.

Consider 18 molecules from PubChem BioAssay (NCI).

Take `CC(=O)Nc1ccc(S(=O)(=O)NC2CCCCC2)cc1`: the growth is 90.9% with T-47D breast; 96.4% in the assay with BT-549 breast; 105% in the assay with MDA-MB-435 melanoma; 97.7% in the assay on SW-620 colon; 103% with HCT-116 colon; 102% in the assay on HCC-2998 colon. The growth with KM12 colon is 104%.
Take `S=c1[nH]cccc1-c1nnc2n1Nc1nc3ccccc3cc1CS2`: the growth in the assay on T-47D breast is 95.4%; in the assay on BT-549 breast, 100%; in the assay with MDA-MB-435 melanoma it was 106%; in the assay with SW-620 colon, 99.4%; in the assay on HCT-116 colon, 94.9%; with HCC-2998 colon it was 98.5%. Moreover, the growth with KM12 colon was 109%.
Consider `ClCC1(Cn2cnc3c(Cl)nc(Cl)nc32)COC1`, for which the growth is 72% in the assay with T-47D breast; 108% in the assay on BT-549 breast; 87.6% with MDA-MB-435 melanoma; 66.3% with SW-620 colon; 13.7% with HCT-116 colon; -6.15% (active) in the assay with HCC-2998 colon. In addition, the growth in the assay on KM12 colon is 97.5%.
Regarding `c1ccc(-c2nn(-c3ccccc3)[n+](-c3ccccc3-c3ccccc3)n2)cc1`, the growth in the assay on T-47D breast was 19.2%; in the assay with BT-549 breast, -0.13% (active); with MDA-MB-435 melanoma, 6.4% (active); in the assay with MCF7 breast it was 8.29% (active); in the assay on HCT-116 colon, 7.4% (active); in the assay on HCC-2998 colon, 18.9%. Also, in the assay on KM12 colon, the growth is 9.9% (active).
With `COC(=O)Nc1nc2ccc(C(=O)c3cccc(I)c3)cc2[nH]1`, the growth in the assay on T-47D breast was 63.8%; in the assay on BT-549 breast, 6.76% (active); with MDA-MB-435 melanoma, -35.8% (active); in the assay on SW-620 colon, 21.3%; in the assay on HCT-116 colon, 9.66% (active); in the assay with HCC-2998 colon it was 18.3%. Moreover, the growth with KM12 colon was 7.58% (active).
Regarding `Fc1ccc(C2CC(c3cccc(Nc4ccncc4)c3)=NN2c2ccccc2)cc1` (centres undefined), the growth is 71% in the assay with T-47D breast; 87.7% in the assay with BT-549 breast; -54.8% (active) in the assay with MDA-MB-435 melanoma; -65.4% (active) in the assay with SW-620 colon; 61.9% in the assay on HCT-116 colon; 3.99% (active) in the assay with HCC-2998 colon. In the assay on KM12 colon, the growth is 8.85% (active).
`O=C1c2cccnc2C(=O)c2nc3cc(N4CCN(C5CC5)CC4)ccc3nc21`: the growth was 22.5% in the assay on T-47D breast; -93.7% (active) in the assay with BT-549 breast; -87.4% (active) with MDA-MB-435 melanoma; -56.1% (active) in the assay on MCF7 breast; 0.851% (active) in the assay with HCT-116 colon; -80.8% (active) in the assay on HCC-2998 colon. The growth with KM12 colon was 9.27% (active).
Take `c1ccc(-c2nn(-c3ccccc3)[n+](-c3cccc4ccccc34)n2)cc1`: the growth in the assay with T-47D breast is 25%; in the assay with BT-549 breast, 13.4%; in the assay with MDA-MB-435 melanoma it was -50.3% (active); in the assay on MCF7 breast, 11.7%; in the assay with HCT-116 colon, 7.65% (active); with HCC-2998 colon it was 20.8%. The growth with KM12 colon was 10.1%.
Take `NNC(=O)/C(=C\c1ccc([N+](=O)[O-])cc1)CC(=O)c1ccc(Cl)c(Cl)c1`: the growth in the assay with T-47D breast was 77.1%; in the assay with BT-549 breast, 110%; with MDA-MB-435 melanoma, 96.9%; in the assay on SW-620 colon, 86%; with HCT-116 colon it was 88.9%; in the assay with HCC-2998 colon, 93.5%. The growth in the assay on KM12 colon was 95.2%.
In the case of `Cc1[nH]n(-c2cccc(Cl)c2)c(=O)c1/C=C1\C=Nc2ccc(Br)cc21`, the growth in the assay with T-47D breast was -47.4% (active); in the assay on BT-549 breast, 41.5%; with MDA-MB-435 melanoma it was 43.9%; in the assay on SW-620 colon it was 17.2%; in the assay on HCT-116 colon it was -76% (active); in the assay with KM12 colon, 47.2%.
For the molecule `Nc1nc(SN=Nc2ccc(S(N)(=O)=O)cc2)c2[nH]cnc2n1`, the growth was 23.8% with T-47D breast; 36% in the assay with BT-549 breast; 7.71% (active) with MDA-MB-435 melanoma; 19.2% in the assay with SW-620 colon; 12.3% in the assay on HCT-116 colon; 5.53% (active) with HCC-2998 colon. Also, in the assay with KM12 colon, the growth is 5.31% (active).
Take `CC1=CC[C@@H]2CC[C@]3(C)[C@H](CC[C@@H]4[C@@]5(C)CCCNC(C)(C)[C@@H]5CC[C@]43C)[C@H]2[C@@H]1C`: the growth was 65% in the assay with T-47D breast; 97.1% with BT-549 breast; -17.3% (active) in the assay on MDA-MB-435 melanoma; -66.3% (active) in the assay on SW-620 colon; -32.1% (active) in the assay on HCT-116 colon; -51.5% (active) in the assay on HCC-2998 colon. Also, the growth with KM12 colon is -53% (active).
Turning to `C[C@@H]1CN(Cc2ccc(/C=C/c3n[nH]c4ccc5nc(-c6cn[nH]c6C(F)(F)F)c6c(c5c34)CCCC6)cc2)C[C@H](C)O1`, the growth in the assay on T-47D breast was 49.8%; in the assay on BT-549 breast it was 39.6%; with MDA-MB-435 melanoma it was 46.7%; in the assay on SW-620 colon, -16.6% (active); in the assay on HCT-116 colon, 4.51% (active); in the assay with HCC-2998 colon it was 27.6%. The growth with KM12 colon was 19.8%.
Consider `N/C(=N\N=C\c1cc2ccccc2[nH]1)N/N=C/c1cc2ccccc2[nH]1`, for which the growth in the assay with T-47D breast was 88.8%; in the assay on BT-549 breast, 98.7%; in the assay with MDA-MB-435 melanoma, 104%; with SW-620 colon, 101%; in the assay with HCT-116 colon it was 86.8%; with HCC-2998 colon it was 99.6%. The growth with KM12 colon was 97.6%.
Take `O=S(=O)(NCCCNc1nccc(-c2c(-c3cccc(O)c3)nc3occn23)n1)c1ccc(F)cc1`: the growth with T-47D breast was 56.3%; with BT-549 breast, 87.4%; with MDA-MB-435 melanoma, 37.3%; in the assay on MCF7 breast it was 85.2%; in the assay with HCT-116 colon, 56.2%; with HCC-2998 colon, 109%.
In the case of `COc1ccc(C(=O)c2cc3c(N)c(C(=O)Nc4cccc(Cl)c4)sc3nc2C)cc1`, the growth in the assay with T-47D breast was 43.8%; in the assay with BT-549 breast it was 78.1%; in the assay with MDA-MB-435 melanoma it was -35.2% (active); in the assay on SW-620 colon, 35.4%; with HCT-116 colon, 14.9%; in the assay on HCC-2998 colon, 18.3%. Besides, the growth with KM12 colon is 22.1%.
Take `N#Cc1cc(-c2nc3ccccc3s2)c(=O)n(NS(=O)(=O)c2ccc(Cl)cc2)c1N`: the growth with T-47D breast is 96.6%; with BT-549 breast it was 105%; with MDA-MB-435 melanoma, 101%; in the assay on SW-620 colon, 97.7%; in the assay on HCT-116 colon, 98.5%; in the assay on HCC-2998 colon it was 111%. In the assay with KM12 colon, the growth is 102%.
In the case of `CCCCCCC/C=C/[C@H]1O[C@]2(O)C(=O)C=C3C[C@@H](O[C@@H]4O[C@H](CO)[C@@H](O)C(O)[C@@H]4O)C[C@@H]3[C@H]2C=C1C` (some centres undefined), the growth with T-47D breast was -9.2% (active); in the assay on BT-549 breast it was -18.6% (active); in the assay with MDA-MB-435 melanoma, -19.9% (active); in the assay on MCF7 breast it was 8.66% (active); in the assay with HCT-116 colon, -45.9% (active); in the assay with HCC-2998 colon, 32.8%. In addition, the growth in the assay on KM12 colon is 15.5%.
